# Screens deposited in PubChem BioAssay by National Center for Advancing Translational Sciences (NCATS).
# Hits are enriched below; roughly 10% of the tested compounds scored in any of these assays.
# G9a inh = G9a (human) methyltransferase inhibition. Q96KQ7. G9a H3K9 monomethylation, AlphaScreen, 2 h. Potency, µM (doses to about 102 µM), for the others: at the top dose activity, negative = inhibition, actives largely listed as inhibitors. actives 8.8% (n = 350,000); further: potency means the concentration at half of the fitted maximal effect; nearly all actives have a fitted effect of over 75% in size
#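 Step 1: enzyme (final 20 nM) with compound, 15 min RT. Step 2: substrate peptide 500 nM and SAM 20 uM, 2 h RT. Step 3: anti-H3K9me1 antibody and AlphaScreen beads, 10 min, then plate read.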
# CCT chaperon mod = changes cytosolic chaperonin activity. purified chaperonin ATPase assay, HTRF ADP detection, 30 min. activity change, % (concentration not given with the values), hits read low. actives 0.3% (n = 360,000). AID 651819; in the data active means activity change below about -30%
#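 Nucleotide hydrolysis assay: TRiC at 20–40 nM final (set by batch activity) with 10 uM ATP, 30 min at 37 °C, in presence of 76 uM compound. Detection by competitive ADP HTRF, 30 min ambient.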
# VDR inhibitor = blocks the human vitamin D receptor; P11473; VDR-SRC2-3 peptide fluorescence polarization, 2 h; Potency, µM, without a hit: max response, negative = inhibition, most hits filed as inhibitors; actives 0.93% (n = 400,000); AID 504847; further: potency means the concentration at half of the fitted maximal effect
#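 Signal is fluorescence polarization, reporting how far test compounds block the interaction of VDR with the SRC2-3 coregulator peptide after a 2 h room-temperature incubation.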
# MmCpn inh = inhibitors of Methanococcus maripaludis chaperonin TRiC (MmCpn). purified Mm-Cpn ATPase, ADP Transcreener TR-FRET. Potency, µM (doses to about 76.9 µM), for the others: top-dose activity, negative = inhibition, most hits filed as inhibitors. actives 0.031% (n = 330,000); further: potency means the concentration at half of the fitted maximal effect; nearly all actives have a fitted effect of over 80% in size
#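 Measured: ADP formation by purified Mm-CPN. Conditions: 25 nM protein, 10 uM ATP, Tris pH 7.4 with Mg2+, K+ and DTT, 37°C for 30 min. Detection: Transcreener HTRF after 30 min at room temperature.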
# Sfp inh = inhibitors of Bacillus subtilis Sfp phosphopantetheinyl transferase; Q9F4F7; Biochemical Sfp PPTase activity, qHTS; Potency, µM, for inactives: largest response in the series, negative = inhibition, most hits filed as inhibitors; actives 3.5% (n = 310,000); AID 1490;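 further: the enzyme is Sfp with the accession as filed and its product quenches rhodamine fluorescence; potency means the concentration at half of the fitted maximal effect; 0% = enzyme reaction without inhibitor and -100% = no enzyme wells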
#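 Fluorescence-quenching assay: 15 nM Sfp-PPTase preincubated 15 min at room temperature with compound, then 5 uM rhodamine-CoA and 12.5 uM BHQ-2-labelled YbbR peptide added. Fluorescence (ex 525/em 598 nm) read at start and after 30 min; difference gives rate.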
# PLK1 PBD inh = PLK1 (human) polo-box domain binding inhibition; actives 2.8% (n = 360,000); P53350; Potency, µM, without a hit: max response, negative = inhibition, hits mostly inhibitors; Plk1 PBD binding of FITC phosphopeptide, fluorescence polarization; further: potency means the concentration at half of the fitted maximal effect; series mostly up to about 57 µM; nearly all actives have a fitted effect of over 65% in size
# Target sequence (P53350 whole entry, looked up, the tested form may be a part): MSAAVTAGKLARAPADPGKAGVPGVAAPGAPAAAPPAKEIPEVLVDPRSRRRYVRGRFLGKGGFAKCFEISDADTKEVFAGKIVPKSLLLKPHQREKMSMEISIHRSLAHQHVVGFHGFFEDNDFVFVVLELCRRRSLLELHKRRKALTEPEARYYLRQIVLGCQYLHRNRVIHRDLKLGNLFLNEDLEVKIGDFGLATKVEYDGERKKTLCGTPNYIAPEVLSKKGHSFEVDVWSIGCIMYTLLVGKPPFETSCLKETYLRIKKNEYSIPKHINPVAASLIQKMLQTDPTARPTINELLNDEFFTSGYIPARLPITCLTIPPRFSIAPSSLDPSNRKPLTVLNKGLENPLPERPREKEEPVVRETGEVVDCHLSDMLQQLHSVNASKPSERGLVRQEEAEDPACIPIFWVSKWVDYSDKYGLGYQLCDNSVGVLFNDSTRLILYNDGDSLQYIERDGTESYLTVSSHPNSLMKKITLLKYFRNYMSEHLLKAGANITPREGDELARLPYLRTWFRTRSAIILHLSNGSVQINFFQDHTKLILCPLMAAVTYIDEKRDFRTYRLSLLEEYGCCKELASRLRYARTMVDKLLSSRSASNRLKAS
# * marks the source's active call; other numbers are inactive results; ? = inconclusive; / = no result shown; [ ] = remark or other dose. Unless noted, the call rests on the fitted dose curve; in most records, active means well fitted curve in the direction sought with a large enough effect; inconclusive means small, poorly fitted or top-dose-only effect, or another doubt; inactive means no such curve, though single readings can be large; an effect the other way counts as inactive or inconclusive. Unless noted, on the % scale 0 is the no-effect control and ±100 the full control effect.
SMILES,G9a inh,CCT chaperon mod,VDR inhibitor,MmCpn inh,Sfp inh,PLK1 PBD inh
Nc1ccc2nc(N)sc2c1,/,0,3%,/,/,2%
CC(C)Oc1ccc(-c2nc(NCC3CCCO3)c3ccccc3n2)cc1 (stereo not drawn),/,-2,13%,-2%,-9%,-14%
CN(C1CCCCC1)S(=O)(=O)c1ccc2c(c1)c(=O)c(C(=O)N1CCN(c3ccccc3)CC1)cn2C,5%[59 µM],/,4%,/,/,/
CCc1ccccc1-n1nnc(-c2nc(-c3ccccc3F)no2)c1C,2%[59 µM],/,15%,/,/,/
c1ccc(N2CCN(Cc3ccc4c(c3)OCO4)CC2)nc1,/,0,-7%,/,/,1%
OC(CC#CCN1CCCCC1)(c1ccccc1)c1ccccc1,-10%,-1,-9%,-1%,14%,-9%
COc1ccc(C(=S)N2CCCCCC2)cc1,6.3µM*,2,?,1%,-1%,27µM*
COCCCN(C(=S)NC(=O)c1ccc(Br)cc1)c1c(N)n(Cc2ccccc2)c(=O)[nH]c1=O,50µM*,1,-17%,-1%,16%,?
COc1cc(NC(=S)NCCc2c[nH]c3ccccc23)c(OC)cc1Cl,45µM*,-1,-1%,-4%,23%,1%
CC1CN(S(=O)(=O)c2cccc(C(=O)Nc3ccc(S(=O)(=O)NC4=NCCCCC4)cc3)c2)CC(C)O1 (stereo not drawn),18µM*,0,-7%,-1%,/,-2%
COc1ccc2c(c1)c1c(c(=O)n(-c3cccc(C)c3)c(=O)n1CC(=O)Nc1c(C)cc(C)cc1C)n2C,32%[59 µM],/,1%,/,/,/
Cc1ccc(N2CC(C(=O)Nc3nccs3)CC2=O)cc1Cl (stereo not drawn),-22%[12.7 µM],0,2%,0%,12%,-5%
O=c1c2ccccc2cnn1Cc1n[nH]c(=S)n1-c1cc(Cl)cc(Cl)c1,0.4µM*,2,-8%,-2%,?,-10%
c1ccc2c(SCc3cn4ccccc4n3)nncc2c1,2%,-2,1%,2%,45µM*,-6%
Cc1ccc(/C=C2\SC(=S)N(Cc3ccccc3)C2=O)o1,?,-2,-8%,-1%,?,-13%
O=C(NCc1ccncc1)C1CCCCC1,10%[59 µM],-3,-26%,0%,21%,27µM*
Cc1ccccc1NC(=O)C(=O)NCC1(c2ccccc2)CCCC1,1%[59 µM],/,4%,/,/,/
CCc1ccc(NC(=O)CSc2ccc(-c3ccco3)nn2)cc1,?,-2,79µM*,0%,35µM*,19µM*
COc1ccc(CSC2=C(C#N)C(=O)NC3(CCCCC3)S2)cc1,/,1,/,/,/,-11%
COc1ccc(N(CC(=O)NCCc2ccccc2)S(=O)(=O)c2ccccc2)c(OC)c1,4%[59 µM],/,-2%,/,/,/
COc1cccc(C(=O)Nc2ccc3c(c2)C(=O)c2ccccc2C3=O)c1,-14%[59 µM],-3,-15%,0%,-8%,27µM*
Cc1nc(-c2ccc(NC(=O)/C=C\C(=O)O)cc2)cs1,35µM*,0,-4%,1%,11%,21µM*
O=C1CSC(=S)N1N1C(=O)c2cccc([N+](=O)[O-])c2C1=O,6.3µM*,/,/,2%,0.71µM*,/
CCN(CC)S(=O)(=O)c1ccc(NC(=O)c2nn(C)c3c2CSc2ccccc2-3)cc1,-36%[59 µM],/,-1%,/,/,/
CC(=O)c1ccc(NC(=S)NC(=O)/C=C/c2ccco2)cc1,45µM*,-1,?,-4%,-19%,0%
SMILES,G9a inh,CCT chaperon mod,VDR inhibitor,MmCpn inh,Sfp inh,PLK1 PBD inh
CCOc1ccc(CCNC(=O)c2cccc(-n3c(C)nc4cccnc43)c2)cc1,-31%[59 µM],/,3%,/,/,/
COc1ccccc1/C=C/CN1CCOCC1,?,-1,19%,3%,7%,-9%
CC(=O)Nc1ccc(C(=O)CSc2nnc(-c3ccccc3)n2-c2ccccc2)cc1,-5%[59 µM],/,4%,/,/,/
Cc1ccc(NS(=O)(=O)c2cc(N)ccc2Cl)c(C)c1,19%[12.7 µM],-1,-17%,2%,-20%,24µM*
CN1/C(=C/c2cccc[n+]2CCO)Sc2ccccc21,45µM*,-2,-8%,0%,-1%,11%
CC(C)CCNC(=O)C(CC(C)C)NC(=O)C1OC1C(=O)O (stereo not drawn),/,/,2%,/,1%,/
CC(=O)OCC(NC(=O)C(CCCCNC(=O)OCc1ccccc1)NC(=O)OC(C)(C)C)C1OC(n2cc(C)c(=O)[nH]c2=O)C(OC(C)=O)C1OC(C)=O (stereo not drawn),/,/,-4%,/,3%,/
COc1cccc(N2CC(C(=O)Nc3nnc(SCC(=O)c4ccccc4)s3)CC2=O)c1 (stereo not drawn),-22%,0,4%,-21%,79µM*,-14%
CC1CC2=C(NC(=S)NC2c2cccc(F)c2)/C(=C/c2cccc(F)c2)C1 (stereo not drawn),32µM*,1,-16%,-1%,-4%,-28%
Cc1cc(C)c(OCC(O)CN2CCN(C(=O)c3ccccc3)CC2)c(C)c1 (stereo not drawn),20µM*,-5,-27%,1%,-18%,2%
Cc1cc(C(=O)N/N=C/c2ccc(O)c([N+](=O)[O-])c2)n[nH]1,38%[59 µM],1,7%,0%,7%,-5%
O=C(NCCC(=O)N1CCNC1=O)OCc1ccccc1,-45%[12.7 µM],-2,-10%,0%,50µM*,-13%
CC(=O)N1CCN(c2ccc(NCc3ccc(C)s3)cc2)CC1,45µM*,1,?,-6%,50µM*,-1%
CCn1c(-c2cc(-c3ccc(C)cc3)nc3ccccc23)n[nH]c1=S,8.9µM*,1,2%,-5%,-9%,-21%
COc1cccc(-c2nc(S(=O)(=O)c3ccc(Cl)cc3)c(NCc3ccccc3)o2)c1,-34%[59 µM],/,2%,/,/,/
Cc1nc2cc(-c3ccc(Cl)cc3)nn2c(NCCN(C)C)c1C,71µM*,0,26%,-2%,14%,-9%
Clc1ccc2c(N3CCCC3)ccnc2c1,-31%[59 µM],-2,-1%,0%,12%,-7%
C#CCCCO/N=C1/C[C@@H](O)[C@@H](O)[C@@H]2[C@@H]3C(=O)N(CC)C(=O)[C@H]3CC[C@@H]12,/,/,/,/,4%,/
CC(C)c1nnc(NC(=O)CCC(=O)N2CCN(Cc3ccccc3)CC2)s1,-4%[59 µM],-43*,1%,-1%,11%,-16%
CCCC[C@H]1CCCO[C@@](C(=O)NCc2ccc(C)o2)(C(F)(F)F)C1,/,/,?,/,-26%,/
CC1Cc2ccccc2N1Cc1cccc([N+](=O)[O-])c1 (stereo not drawn),14µM*,-1,13%,0%,-9%,-2%
CCN(CC)CCN(C(=O)c1ccccc1OC)c1nc2ccc(F)cc2s1,?,0,-4%,-4%,10%,3%
